Assay results as given in PubChem BioAssay AID1159580 (chemical genetic matrix, 2015).
The whole screen tested about 5,500 compounds, of which about 2,000 (36%) were called active. Inconclusive results (about 18%) are left out. No stated cut-off is given here; in the data, active means normalized growth mostly below about 0.91 (no sharp cut-off); inconclusive means no clear call, values can overlap the other calls; inactive means mostly above about 0.92. The list shows a part of the results.

Assay: chemical genetic growth profiling, strain panel (AID 1159580);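 further: tested at 20 µM; growth read once vehicle control cultures reached saturation at 30 °C; 1 = growth at the plate median or of vehicle wells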
Conditions: S. cerevisiae deletion strains, growth OD
[1] = locus YHR030C, strain SLT2, stronger effect = lower value
[2] = locus YHR079C, strain IRE1, stronger effect = lower value
[3] = locus YJL095W, strain BCK1, stronger effect = lower value
[4] = locus YJR066W, strain TOR1, stronger effect = lower value
[5] = locus YLR113W, strain HOG1, stronger effect = lower value
[6] = locus YNL183C, strain NPR1, stronger effect = lower value
[7] = locus YOR231W, strain MKK1, stronger effect = lower value
[8] = locus YPL256C, strain CLN2, stronger effect = lower value
[9] = locus YAL040C, strain CLN3, stronger effect = lower value
[10] = locus YCL061C, strain MRC1 (second series), stronger effect = lower value
[11] = locus YDR363W, strain ESC2, stronger effect = lower value
[12] = locus YER002W, strain NOP16, stronger effect = lower value
[13] = locus YMR307W, strain GAS1, stronger effect = lower value
[14] = locus YNL175C, strain NOP13, stronger effect = lower value
[15] = locus YNL197C, strain WHI3, stronger effect = lower value
[16] = locus YNL224C, strain SQS1, stronger effect = lower value
[17] = locus YOR083W, strain WHI5 (second series), stronger effect = lower value

Measured: normalized growth

CN(C)c1ccc2nc3ccc(=[N+](C)C)cc-3sc2c1
active: locus YDL005C, strain med2, stronger effect = lower value 1.1 [resistant] | locus YDR195W, strain ref2 1.25 [resistant] | locus YDR392W, strain spt3, stronger effect = lower value 0.624 | locus YGL167C, strain pmr1, stronger effect = lower value 1.09 [resistant] | locus YGL253W, strain hxk2, stronger effect = lower value 1.11 [resistant] | locus YHR013C, strain ard1, stronger effect = lower value 1.18 [resistant] | locus YHR027C, strain rpn1, stronger effect = lower value 1.08 [resistant] | [4] 0.576 | locus YKR091W, strain srl3, stronger effect = lower value 1.07 [resistant] | locus YLL041C, strain sdh2, stronger effect = lower value 1.08 [resistant] | [6] 0.543 | locus YNL209W, strain ssb2, stronger effect = lower value 1.08 [resistant]
inactive: locus YAL021C, strain ccr4, stronger effect = lower value 0.991 | locus YAL026C, strain drs2, stronger effect = lower value 1.01 | locus YAL030W, strain snc1, stronger effect = lower value 1.06 | locus YBL061C, strain skt5, stronger effect = lower value 1.05 | locus YBR009C, strain hhf1, stronger effect = lower value 1.04 | locus YBR023C, strain chs3, stronger effect = lower value 1.07 | locus YBR171W, strain sec66, stronger effect = lower value 1.08 | locus YBR231C, strain swc5, stronger effect = lower value 0.995 | locus YBR279W, strain paf1, stronger effect = lower value 1.07 | locus YCL011C, strain gbp2, stronger effect = lower value 1.04 | locus YCL016C, strain dcc1, stronger effect = lower value 1.02 | locus YCL069W, strain vba3, stronger effect = lower value 1.08 | locus YCR088W, strain abp1, stronger effect = lower value 1.07 | locus YDL040C, strain nat1, stronger effect = lower value 1.05 | locus YDR001C, strain nth1, stronger effect = lower value 1.06 | locus YDR069C, strain doa4, stronger effect = lower value 1.06 | locus YDR137W, strain rgp1, stronger effect = lower value 1 | locus YDR159W, strain sac3, stronger effect = lower value 1.03 | locus YDR297W, strain sur2, stronger effect = lower value 1.07 | locus YDR334W, strain swr1, stronger effect = lower value 1.05 | locus YDR335W, strain msn5, stronger effect = lower value 1.07 | locus YEL003W, strain gim4, stronger effect = lower value 0.974 | locus YEL037C, strain rad23, stronger effect = lower value 1.06 | locus YEL061C, strain CIN8 (second series), stronger effect = lower value 1.04 | locus YER015W, strain faa2, stronger effect = lower value 1.05 | locus YER016W, strain bim1, stronger effect = lower value 1.05 | locus YER111C, strain swi4, stronger effect = lower value 1.08 | locus YER155C, strain BEM2 (second series), stronger effect = lower value 0.941 | locus YFR010W, strain ubp6, stronger effect = lower value 1.06 | locus YGL173C, strain kem1, stronger effect = lower value 1.05 | locus YGL227W, strain vid30, stronger effect = lower value 1.08 | locus YGL240W, strain doc1, stronger effect = lower value 1 | [1] 0.994 | [2] 1.02 | locus YHR142W, strain chs7, stronger effect = lower value 1.07 | locus YJL092W, strain hpr5, stronger effect = lower value 1.05 | locus YJL095W, strain BCK1 (second series), stronger effect = lower value 1.07 | [3] 1.05 | locus YJL115W, strain asf1, stronger effect = lower value 1.07 | locus YJL129C, strain trk1, stronger effect = lower value 1.08 | locus YJL154C, strain vps35, stronger effect = lower value 1.06 | locus YJL164C, strain tpk1, stronger effect = lower value 1.04 | locus YJL166W, strain qcr8, stronger effect = lower value 1.02 | locus YKL160W, strain elf1, stronger effect = lower value 1.03 | locus YKR026C, strain gcn3, stronger effect = lower value 1.07 | locus YLL001W, strain dnm1, stronger effect = lower value 1.05 | locus YLL026W, stronger effect = lower value 1.05 | locus YLR027C, strain aat2, stronger effect = lower value 1.05 | [5] 1.07 | locus YLR221C, strain rsa3, stronger effect = lower value 1.04 | locus YLR258W, strain gsy2, stronger effect = lower value 1.04 | locus YLR262C, strain YPT6 (second series), stronger effect = lower value 1.1 | locus YLR320W, strain mms22, stronger effect = lower value 0.993 | locus YLR342W, strain FKS1, stronger effect = lower value 1.06 | locus YLR357W, strain rsc2, stronger effect = lower value 1.12 | locus YLR370C, strain arc18, stronger effect = lower value 1.05 | locus YLR384C, strain iki3, stronger effect = lower value 1.07 | locus YML120C, strain ndi1, stronger effect = lower value 1.04 | locus YMR058W, strain fet3, stronger effect = lower value 0.985 | locus YMR125W, strain sto1, stronger effect = lower value 1.09 | locus YMR129W, stronger effect = lower value 1.05 | locus YMR205C, strain PFK2, stronger effect = lower value 1.03 | locus YMR231W, strain pep5, stronger effect = lower value 1.04 | locus YNL071W, strain lat1, stronger effect = lower value 0.992 | locus YNL248C, strain rpa49, stronger effect = lower value 1.11 | locus YNL322C, strain KRE1 (second series), stronger effect = lower value 1.04 | locus YNR049C, strain mso1, stronger effect = lower value 1.05 | locus YOR001W, strain rrp6, stronger effect = lower value 1.06 | locus YOR070C, strain gyp1, stronger effect = lower value 1.05 | locus YOR080W, strain dia2, stronger effect = lower value 1.06 | locus YOR083W, strain WHI5, stronger effect = lower value 1.05 | locus YOR106W, strain vam3, stronger effect = lower value 0.994 | [7] 1.01 | locus YOR265W, strain rbl2, stronger effect = lower value 1.04 | locus YOR270C, strain vph1, stronger effect = lower value 0.983 | locus YOR290C, strain snf2, stronger effect = lower value 1.03 | locus YPL051W, strain arl3, stronger effect = lower value 0.979 | locus YPL078C, strain atp4, stronger effect = lower value 1.05 | locus YPL106C, strain sse1, stronger effect = lower value 1.05 | locus YPL240C, strain hsp82, stronger effect = lower value 1.06 | [8] 1.02

S=C(NC1CCCCC1)N1CCC(c2cnc[nH]2)CC1
inactive: [9] 1.01 | [10] 0.998 | [11] 1.01 | [12] 0.994 | locus YJR075W, strain HOC1, stronger effect = lower value 1 | locus YMR263W, strain SAP30, stronger effect = lower value 1.01 | [13] 0.996 | locus YNL128W, strain TEP1, stronger effect = lower value 0.984 | [14] 1 | [15] 0.974 | [16] 0.986 | [17] 1.02 | locus YPL055C, strain LGE1, stronger effect = lower value 0.993

Cc1cccc(/C=C/c2ccccc2)n1
inactive: locus YAL013W, strain DEP1, stronger effect = lower value 1 | [9] 0.984 | [10] 1.01 | [11] 1.04 | [12] 0.975 | locus YGR078C, strain PAC10, stronger effect = lower value 1.01 | [13] 0.995 | locus YNL153C, strain GIM3, stronger effect = lower value 0.93 | [14] 0.963 | [15] 0.986 | [16] 0.989 | [17] 0.923 | locus YPL241C, strain CIN2, stronger effect = lower value 1.02

OC(COc1ccc(F)cc1)(c1ccccc1)c1ccccc1
inactive: locus YAR019C, strain CDC15, stronger effect = lower value 0.955 | locus YBL105C, strain PKC1, stronger effect = lower value 0.953 | locus YBR135W, strain CKS1, stronger effect = lower value 0.965 | locus YBR136W, strain MEC1, stronger effect = lower value 0.968 | locus YBR160W, strain CDC28, stronger effect = lower value 0.951 | locus YDL017W, strain CDC7, stronger effect = lower value 0.955 | locus YDL028C, strain MPS1, stronger effect = lower value 0.977 | locus YDL101C, strain DUN1, stronger effect = lower value 0.939 | locus YDL108W, strain KIN28, stronger effect = lower value 0.982 | locus YDL132W, strain cdc53, stronger effect = lower value 0.955 | locus YDL214C, strain PRR2, stronger effect = lower value 0.964 | locus YDR052C, strain DBF4, stronger effect = lower value 0.965 | locus YDR054C, strain cdc34, stronger effect = lower value 0.949 | locus YDR226W, strain ADK1, stronger effect = lower value 0.955 | locus YDR477W, strain SNF1, stronger effect = lower value 0.985 | locus YER123W, strain YCK3, stronger effect = lower value 0.969 | locus YER133W, strain GLC7, stronger effect = lower value 0.993 | locus YFL009W, strain cdc4, stronger effect = lower value 0.954 | locus YFL029C, strain CAK1, stronger effect = lower value 0.957 | locus YFR003C, strain YPI1, stronger effect = lower value 0.961 | locus YFR019W, strain FAB1, stronger effect = lower value 0.974 | locus YFR028C, strain CDC14, stronger effect = lower value 0.964 | locus YGR040W, strain KSS1, stronger effect = lower value 0.998 | locus YGR052W, strain FMP48, stronger effect = lower value 1.1 | locus YGR092W, strain DBF2, stronger effect = lower value 0.939 | [1] 1.14 | [2] 1.09 | locus YHR082C, strain KSP1, stronger effect = lower value 1.1 | locus YHR205W, strain SCH9, stronger effect = lower value 0.977 | locus YIL147C, strain SLN1, stronger effect = lower value 0.966 | [3] 1.1 | locus YJL128C, strain PBS2, stronger effect = lower value 0.913 | locus YJL157C, strain FAR1, stronger effect = lower value 0.968 | locus YJR016C, strain ILV3, stronger effect = lower value 0.959 | locus YJR066W, strain TOR1 (second series), stronger effect = lower value 1.01 | [4] 1.15 | locus YKL048C, strain ELM1, stronger effect = lower value 0.95 | locus YKL067W, strain YNK1, stronger effect = lower value 0.961 | locus YKL101W, strain HSL1, stronger effect = lower value 0.962 | locus YKL193C, strain SDS22, stronger effect = lower value 0.959 | locus YKL203C, strain TOR2, stronger effect = lower value 1.07 | [5] 0.971 | locus YLR133W, strain CKI1, stronger effect = lower value 0.955 | locus YLR403W, strain SFP1, stronger effect = lower value 0.983 | locus YML070W, strain DAK1, stronger effect = lower value 0.973 | locus YMR001C, strain CDC5, stronger effect = lower value 0.954 | locus YMR205C, strain PFK2 (second series), stronger effect = lower value 0.968 | locus YMR277W, strain FCP1, stronger effect = lower value 0.961 | locus YNL006W, strain LST8, stronger effect = lower value 0.97 | locus YNL020C, strain ARK1, stronger effect = lower value 0.959 | locus YNL161W, strain CBK1, stronger effect = lower value 0.958 | [6] 1.12 | locus YNL207W, strain RIO2, stronger effect = lower value 0.971 | locus YNL222W, strain SSU72, stronger effect = lower value 0.962 | locus YNL307C, strain MCK1 (second series), stronger effect = lower value 0.961 | locus YOL078W, strain AVO1, stronger effect = lower value 0.967 | locus YOL136C, strain PFK27, stronger effect = lower value 0.98 | locus YOR061W, strain CKA2, stronger effect = lower value 0.969 | locus YOR119C, strain RIO1, stronger effect = lower value 1.02 | [7] 1.06 | locus YOR329C, strain SCD5, stronger effect = lower value 0.956 | locus YPL031C, strain PHO85, stronger effect = lower value 0.985 | locus YPL153C, strain RAD53, stronger effect = lower value 1 | locus YPL204W, strain HRR25, stronger effect = lower value 0.991 | locus YPL209C, strain IPL1, stronger effect = lower value 0.956 | [8] 1.02 | locus YPR025C, strain CCL1, stronger effect = lower value 0.954 | locus YPR106W, strain ISR1, stronger effect = lower value 0.954 | locus YPR111W, strain DBF20, stronger effect = lower value 0.949 | strain NNK1, stronger effect = lower value 0.956 | strain TSCII, stronger effect = lower value 0.957
